Reference: PubChem BioAssay (NCI)
Compounds without any hit were thinned out: in the full panel of roughly 79,000, 15% have a hit. Calls of active or inactive are those of the source. No stated cut-off is given here; in the data, active means growth inhibition above about 70%; inactive means the rest.

Assays:
[1] = NCI Yeast Anticancer Drug Screen. Data for the rad52 strain (AID 147);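 further: 0% = growth of vehicle-treated control cultures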; details: S. cerevisiae rad52 mutant growth inhibition, hits give high values
Summary of the method: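 The repair-mutant yeast strain was incubated with compounds, then growth was read and inhibition derived relative to vehicle.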

[2] = NCI Yeast Anticancer Drug Screen. Data for the wt1 strain (AID 149);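 further: 0% = growth of vehicle-treated wt1 cultures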; details: S. cerevisiae wt1 strain (SPY 50644) growth inhibition, hits give high values
Summary of the method: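 Readout: yeast growth inhibition, normalised to vehicle controls, in the wt1 strain exposed to test compounds.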

[3] = NCI Yeast Anticancer Drug Screen. Data for the rad50EPP+ strain (AID 151);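 further: 0% = growth of vehicle-treated control cultures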; details: S. cerevisiae rad50 mutant strain, hits give high values
Summary of the method: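 Vehicle-normalised growth inhibition; rad50EPP+ yeast strain, altered in DNA damage repair, compound-treated.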

[4] = NCI Yeast Anticancer Drug Screen. Data for the mgt1 strain (AID 153); details: S. cerevisiae mgt1 mutant growth inhibition, hits give high values
Summary of the method: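 Vehicle-normalized growth inhibition is determined in mgt1 yeast, a strain selected for a defined alteration in DNA repair or cell cycle control.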

[5] = NCI Yeast Anticancer Drug Screen. Data for the rad50 strain (AID 155);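 further: 0% = growth of vehicle-only cultures of the same strain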; details: S. cerevisiae rad50 strain growth inhibition, hits give high values
Summary of the method: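 Compounds were tested on a yeast strain with an engineered DNA damage repair alteration; the reported value is growth inhibition normalised to vehicle treatment.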

[6] = NCI Yeast Anticancer Drug Screen. Data for the mec2-1 strain (AID 157); details: S. cerevisiae mec2-1 strain, hits give high values
Summary of the method: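 Mutant yeast (mec2-1) grown with compound; growth inhibition relative to vehicle control reported.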

[7] = NCI Yeast Anticancer Drug Screen. Data for the rad14 strain (AID 159);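 further: 0% = growth of vehicle-treated control cultures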; details: S. cerevisiae rad14 strain growth inhibition, hits give high values
Summary of the method: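 Compound-treated yeast with a defined DNA-repair lesion; growth inhibition normalised to vehicle-treated cultures.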

[8] = NCI Yeast Anticancer Drug Screen. Data for the sgs1 mgt1 strain (AID 161);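 further: 0% = growth of cultures given vehicle only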; details: S. cerevisiae sgs1 mgt1 strain, at 50.0 µM, hits give high values
Summary of the method: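 Percent growth inhibition was derived by comparing compound-exposed mutant yeast with vehicle-exposed cultures. The strain carries alterations in DNA damage repair.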

[9] = NCI Yeast Anticancer Drug Screen. Data for the CLN2oe strain (AID 163);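 further: 0% = growth of vehicle-only control cultures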; details: S. cerevisiae CLN2oe strain, hits give high values
Summary of the method: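 Compounds are applied to yeast harbouring a defined cell-cycle control change; reduced growth compared with vehicle-treated controls gives the value.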

[10] = NCI Yeast Anticancer Drug Screen. Data for the cln2 rad14 strain (AID 165);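 further: 0% = growth equal to vehicle treated cultures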; details: S. cerevisiae cln2 rad14 strain, at 50.0 µM, hits give high values
Summary of the method: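 Readout is yeast growth inhibition versus vehicle-treated controls, using a strain with cln2 and rad14 alterations exposed to compound.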

[11] = NCI Yeast Anticancer Drug Screen. Data for the bub3 strain (AID 167); details: S. cerevisiae bub3 mutant strain, hits give high values
Summary of the method: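 Growth of a checkpoint-deficient yeast mutant is measured after compound exposure. Values represent inhibition relative to vehicle.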

[12] = NCI Yeast Anticancer Drug Screen. Data for the wt2 strain (AID 169);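 further: 0% = growth of vehicle-treated yeast cultures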; details: S. cerevisiae wt2 strain growth inhibition, hits give high values
Summary of the method: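 Against vehicle-treated controls, the growth of yeast exposed to each compound was compared, and the inhibition was recorded.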

[13] = NCI Yeast Anticancer Drug Screen. Data for the mlh1 strain (AID 171);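 further: 0% = growth of vehicle-treated control cultures of the same strain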; details: S. cerevisiae mlh1 strain growth inhibition, hits give high values
Summary of the method: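 Measured: yeast growth. Reference: vehicle-treated controls. Organism: strain with a defined alteration affecting DNA damage repair or cell cycle control, treated with compound.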

[14] = NCI Yeast Anticancer Drug Screen. Data for the sgs1 strain (AID 173);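 further: 0% = growth of vehicle-only control cultures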; details: S. cerevisiae sgs1 mutant, hits give high values
Summary of the method: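 Each compound was added to cultures of the altered yeast strain. Growth was recorded, and inhibition was derived by comparison with vehicle controls.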

[15] = NCI Yeast Anticancer Drug Screen. Data for the mlh1 rad18 strain (AID 175); details: S. cerevisiae mlh1 rad18 strain growth inhibition; at 50.0 µM; hits give high values
Summary of the method: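 Genetically defined yeast (DNA repair-deficient) exposed to compounds; growth inhibition determined relative to vehicle.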

[16] = NCI Yeast Anticancer Drug Screen. Data for the rad18 strain (AID 177); details: S. cerevisiae rad18 mutant growth inhibition, hits give high values
Summary of the method: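 Vehicle-treated cultures served as the baseline for scoring compound-induced growth inhibition in DNA-repair-mutant yeast.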

Measured: growth inhibition

CC1=C(CO)C2=C(C)C3(CC3)[C@@](C)(O)C(=O)C2=C1
inactive: [1]; at 1.2 µM 1% | [1]; at 3.7 µM 9% | [1]; at 11.0 µM 27% | [1]; at 33.0 µM 52% | [2]; at 1.2 µM 0% | [2]; at 3.7 µM -1% | [2]; at 11.0 µM -1% | [2]; at 33.0 µM 0% | [2]; at 100.0 µM -13% | [3]; at 1.2 µM -2% | [3]; at 3.7 µM 0% | [3]; at 11.0 µM 0% | [3]; at 33.0 µM 2% | [3]; at 100.0 µM 0% | [4]; at 1.2 µM -2% | [4]; at 3.7 µM -1% | [4]; at 11.0 µM -1% | [4]; at 33.0 µM -1% | [4]; at 100.0 µM 0% | [5]; at 1.2 µM 1% | [5]; at 3.7 µM 3% | [5]; at 11.0 µM 13% | [5]; at 33.0 µM 42% | [5]; at 50.0 µM 14% | [6]; at 1.2 µM 0% | [6]; at 3.7 µM -1% | [6]; at 11.0 µM 1% | [6]; at 33.0 µM 19% | [6]; at 50.0 µM -0.75% | [6]; at 100.0 µM 66% | [7]; at 1.2 µM 0% | [7]; at 3.7 µM -2% | [7]; at 11.0 µM 5% | [7]; at 33.0 µM 19% | [7]; at 100.0 µM 59% | [8] 43.9% | [9]; at 1.2 µM -7% | [9]; at 3.7 µM -6% | [9]; at 11.0 µM -13% | [9]; at 33.0 µM -11% | [9]; at 100.0 µM -2% | [10] 18.3% | [11]; at 1.2 µM -4% | [11]; at 3.7 µM -5% | [11]; at 11.0 µM -8% | [11]; at 33.0 µM -14% | [11]; at 50.0 µM -40.2% | [11]; at 100.0 µM -13% | [12]; at 1.2 µM -2% | [12]; at 3.7 µM 0% | [12]; at 11.0 µM -1% | [12]; at 33.0 µM -1% | [12]; at 100.0 µM 3% | [13]; at 1.2 µM -1% | [13]; at 3.7 µM 0% | [13]; at 11.0 µM 1% | [13]; at 33.0 µM 3% | [13]; at 100.0 µM 8% | [14]; at 1.2 µM 4% | [14]; at 3.7 µM 11% | [14]; at 11.0 µM 29% | [14]; at 33.0 µM 55% | [15] 0.3% | [16]; at 1.2 µM 44%
active: [1]; at 100.0 µM 81% | [5]; at 100.0 µM 79% | [14]; at 100.0 µM 78% | [16]; at 3.7 µM 82% | [16]; at 11.0 µM 90% | [16]; at 33.0 µM 93% | [16]; at 100.0 µM 94%

CC1=C2C(=C[C@@](C)(CO)[C@@H]2O)C(=O)[C@](C)(O)C12CC2
active: [1]; at 100.0 µM 74% | [5]; at 100.0 µM 70% | [14]; at 100.0 µM 73% | [16]; at 3.7 µM 74% | [16]; at 11.0 µM 90% | [16]; at 33.0 µM 93% | [16]; at 100.0 µM 95%
inactive: [1]; at 1.2 µM 2% | [1]; at 3.7 µM 9% | [1]; at 11.0 µM 21% | [1]; at 33.0 µM 42% | [2]; at 1.2 µM 1% | [2]; at 3.7 µM -1% | [2]; at 11.0 µM 0% | [2]; at 33.0 µM 0% | [2]; at 100.0 µM 25% | [3]; at 1.2 µM -3% | [3]; at 3.7 µM -1% | [3]; at 11.0 µM 1% | [3]; at 33.0 µM -2% | [3]; at 100.0 µM 1% | [5]; at 1.2 µM 2% | [5]; at 3.7 µM 2% | [5]; at 11.0 µM 11% | [5]; at 33.0 µM 31% | [5]; at 50.0 µM 33.8% | [6]; at 1.2 µM 0% | [6]; at 3.7 µM 0% | [6]; at 11.0 µM 1% | [6]; at 33.0 µM 13% | [6]; at 50.0 µM 22.9% | [6]; at 100.0 µM 48% | [7]; at 1.2 µM 1% | [7]; at 3.7 µM -1% | [7]; at 11.0 µM 4% | [7]; at 33.0 µM 13% | [7]; at 100.0 µM 41% | [8] 44% | [10] 22.6% | [11]; at 1.2 µM -4% | [11]; at 3.7 µM -5% | [11]; at 11.0 µM -7% | [11]; at 33.0 µM -10% | [11]; at 50.0 µM -41% | [11]; at 100.0 µM -12% | [12]; at 1.2 µM -2% | [12]; at 3.7 µM 0% | [12]; at 11.0 µM 0% | [12]; at 33.0 µM 0% | [12]; at 100.0 µM 1% | [13]; at 1.2 µM 0% | [13]; at 3.7 µM 1% | [13]; at 11.0 µM 2% | [13]; at 33.0 µM 3% | [13]; at 100.0 µM 7% | [14]; at 1.2 µM 3% | [14]; at 3.7 µM 10% | [14]; at 11.0 µM 24% | [14]; at 33.0 µM 50% | [15] 11.7% | [16]; at 1.2 µM 37%
